Test results as given in PubChem BioAssay (EPA / NIEHS).
Several values for one entry are separate records, joined by “and”; a condition that tells them apart may be missing. Equal entries are not always repeated. Inconclusive results are not listed. The source holds several records for some structures; these can differ, active in one and inactive in another. Activity calls are given as the source filed them. Rule for the calls, unless noted: active = hit-call score of the fitted dose curve at least 0.9, where 1 is the maximum; inactive = score below 0.9.

What was measured:
[1] = CCTE_Shafer_MEA_acute_cross_correlation_area: CCTE's Neural Acute Assay for Area of Cross Correlation, Shafer Lab (AID 2284024);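 note: area under pooled inter-electrode spike cross-correlation near zero lag as percent change from own baseline; curves fitted for loss of cross-correlation area so actives lower synchrony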
Procedure, shortened: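 Primary rat cortical neurons on 48-well MEA plates (16 electrodes/well) were recorded 40 min at baseline on DIV 13 or 15, then 40 min with compound (0.03-40 uM) at 37 C; cross-correlation area expressed as percent change from baseline.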

[2] = CCTE_Shafer_MEA_acute_cross_correlation_HWHM: CCTE's Neural Acute Assay for Cross Correlation at Half Width at Half Maximum, Shafer Lab (AID 2284026);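 note: percent change per well from pre-dose baseline in spike cross-correlogram half width; hits are a decrease in cross-correlogram half width relative to DMSO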
Procedure, shortened: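 Primary rat cortical neurons on 16-electrode MEA wells; 40-min baseline on DIV 13 or 15, then 40-min recording with compound (0.03-40 uM) at 37 C. HWHM of spike cross-correlogram expressed as percent change from baseline per well, DMSO reference.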

[3] = CCTE_Shafer_MEA_acute_synchrony_index: CCTE's Neural Acute Assay for Synchrony, Shafer Lab (AID 2284027);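 note: network synchrony index of spontaneous spiking in primary rat cortical neurons on MEAs; fitted for loss of signal so actives lower synchrony relative to DMSO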
Procedure, shortened: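 Rat cortical cultures, DIV 13/15; spikes detected at 8x rms noise, 300-5000 Hz band-pass. Compound 0.03-40 uM, ≥3 wells; 40-min pre- and post-exposure recordings, 37 C. Readout: % change in synchrony index; loss-of-signal fit vs DMSO.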

[4] = target: Estrogen receptor (Homo sapiens) (UniProt P03372); assay: CCTE_Deisenroth_AIME_384WELL_LUC_Active: CCTE's 384-well Estrogen Receptor Transactivation Assay with AIME metabolic competence (ERTA luciferase; metabolism positive), Deisenroth Lab (AID 2284030; active = hit-call score of the fitted dose curve at least 0.9, where 1 is the maximum)
Procedure, shortened: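 Test chemicals (10-point series, 0.002 - 200 uM) were preincubated 2 hours with alginate-immobilized phenobarbital/beta-naphthoflavone-induced male Sprague Dawley rat liver S9; conditioned medium then went onto VM7Luc4E2 breast cells for 24 hour. Luciferase gain-of-signal fitted relative to 17beta-estradiol.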

[5] = CCTE_Deisenroth_AIME_384WELL_CTox_Active: Cytotoxicity Assessment (CTOX) in CCTE's 384-well Estrogen Receptor Transactivation Assay with AIME metabolic competence (metabolism positive), Deisenroth Lab (AID 2284037; active = hit-call score of the fitted dose curve at least 0.9, where 1 is the maximum;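 note: chemicals first conditioned 2 h by alginate-bound induced rat liver S9 before cells; activity means signal loss indicating cell death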)
Procedure, shortened: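 VM7Luc4E2 breast cells received medium pre-incubated 2 h with chemical over alginate microspheres holding induced male Sprague Dawley rat liver S9; viability read 24 h later by protease-substrate fluorescence. Loss of signal, bidirectional fit, 0.002–200 uM.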

[6] = CCTE_Shafer_MEA_dev_firing_rate_mean: CCTE's Neural Network Formation Assay for Mean Firing Rate, Shafer Lab (AID 2284031)
Procedure, shortened: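 Read-out: spike count/recording length, averaged over active electrodes, then AUC across days 5, 7, 9, 12. Rat cortical cultures on MEA; continuous 12-day exposure, media and treatment renewed DIV 5, 9; DMSO baseline.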

[7] = CCTE_Shafer_MEA_dev_per_burst_spike_percent: CCTE's Neural Network Formation Assay for Percent of Spikes in a Burst, Shafer Lab (AID 2284032);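 for AC50: fitted as a decrease in burst spike percentage below DMSO baseline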
Procedure, shortened: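 Value is trapezoidal AUC over recordings on days 5, 7, 9 and 12 of the well-mean fraction of spikes falling in single-electrode bursts; rat cortical cultures exposed continuously from plating, treatment renewed DIV 5 and 9, fitted downward against DMSO.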

Measured: AC50

Chain of Estrogen receptor (Homo sapiens) (P03372 whole entry, looked up): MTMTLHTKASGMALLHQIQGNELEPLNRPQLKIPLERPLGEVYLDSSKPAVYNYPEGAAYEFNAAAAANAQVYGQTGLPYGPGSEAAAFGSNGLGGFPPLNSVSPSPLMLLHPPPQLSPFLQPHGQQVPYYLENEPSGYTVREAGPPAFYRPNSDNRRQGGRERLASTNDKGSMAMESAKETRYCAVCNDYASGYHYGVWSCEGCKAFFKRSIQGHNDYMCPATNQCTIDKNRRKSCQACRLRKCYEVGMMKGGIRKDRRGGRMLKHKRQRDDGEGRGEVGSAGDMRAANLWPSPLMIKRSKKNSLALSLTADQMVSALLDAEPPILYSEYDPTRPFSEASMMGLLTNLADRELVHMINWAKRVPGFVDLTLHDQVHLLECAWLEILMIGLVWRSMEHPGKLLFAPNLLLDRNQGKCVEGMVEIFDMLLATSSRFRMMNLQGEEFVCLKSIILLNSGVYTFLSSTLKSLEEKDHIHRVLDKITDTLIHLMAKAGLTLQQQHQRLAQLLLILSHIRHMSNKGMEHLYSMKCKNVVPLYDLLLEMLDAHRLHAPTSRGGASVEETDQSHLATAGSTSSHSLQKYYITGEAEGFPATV

COS(=O)(=O)OC
not listed: [6] | [7]
inactive: all other assays above

Clc1ccc(C(Cl)(Cl)Cl)cc1
not listed: [6] | [7]
inactive: all other assays above

ClC1=C(Cl)[C@]2(Cl)[C@@H]3[C@@H](Cl)[C@H]4O[C@H]4[C@@H]3C1(Cl)C2(Cl)Cl
inactive: [6]
active: [1] 118 nM | [2] 458 nM | [3] 95.2 nM | [7] 25300 nM

CCCN(CCC)N=O
not listed: [6] | [7]
inactive: all other assays above

C=CC(N)=O
not listed: [4] | [5]
inactive: all other assays above

CCCCCCCCCC[N+](C)(C)CCCCCCCCCC
inactive: [1]
active: [2] 1630 nM | [3] 14400 nM

CC(C)C(=O)OCC(C)(C)C(OC(=O)C(C)C)C(C)C (stereo not given)
inactive: [1] | [2] | [3]

Nc1ccc(-c2ccc(N)cc2)cc1
not listed: [6] | [7]
inactive: all other assays above

COc1ccc(O)c(C(C)(C)C)c1
active: [1] 44.4 nM | [2] 15 µM and 2.79 µM and 32.2 µM | [3] 15 µM and 3.93 µM and 33 µM
inactive: [1] | [4] | [6] | [7] | [5]

ClC1=C(Cl)[C@]2(Cl)[C@@H]3[C@H]4C[C@H]([C@@H]5O[C@H]45)[C@@H]3[C@@]1(Cl)C2(Cl)Cl
inactive: [6] | [7]
active: [1] 11.9 nM | [2] 85.9 nM | [3] 24.8 nM | [4] 2760 nM
